Bioassay records as filed in PubChem BioAssay.
MEKK3 PB1 HTS: modulators of MEKK3-MEK5 PB1 binding, primary screen, biochemical, wildtype MEKK3, multiplex bead flow cytometry, Alexa488-MEK5 | Mitogen-activated protein kinase kinase kinase 3 (Homo sapiens), Q99759 | bead-based flow cytometry, Alexa488-MEK5 binding to MEKK3; actives lie on both sides; 0 = blocked by unlabeled MEK5, 100 = vehicle | binding response (% of control), % at 10 µM | 1.4% of 290,000 active | AID 1529, 2009;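 active = binding response more than 3 SD above or below the average of its plate-row segment, actives on both sides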;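 also: Alexa488 bead fluorescence after subtracting the streptavidin-only scavenger bead signal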
Target sequence (Q99759 whole entry, looked up): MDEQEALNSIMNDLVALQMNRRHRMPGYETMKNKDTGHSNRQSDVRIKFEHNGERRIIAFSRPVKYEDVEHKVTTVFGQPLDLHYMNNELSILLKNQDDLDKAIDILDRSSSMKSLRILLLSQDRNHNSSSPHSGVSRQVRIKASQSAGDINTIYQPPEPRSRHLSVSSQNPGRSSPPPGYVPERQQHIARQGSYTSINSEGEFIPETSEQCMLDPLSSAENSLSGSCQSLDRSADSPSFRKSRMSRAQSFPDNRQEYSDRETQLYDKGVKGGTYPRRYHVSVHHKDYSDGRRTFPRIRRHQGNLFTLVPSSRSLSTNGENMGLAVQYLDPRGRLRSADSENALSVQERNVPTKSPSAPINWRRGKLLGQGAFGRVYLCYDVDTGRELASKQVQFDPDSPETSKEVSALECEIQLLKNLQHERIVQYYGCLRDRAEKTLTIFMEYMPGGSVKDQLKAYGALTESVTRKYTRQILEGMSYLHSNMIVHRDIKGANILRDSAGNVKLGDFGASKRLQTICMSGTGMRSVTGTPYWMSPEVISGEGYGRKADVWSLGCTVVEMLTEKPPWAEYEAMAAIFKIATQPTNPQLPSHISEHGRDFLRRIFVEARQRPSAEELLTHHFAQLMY
MEKK2wt PB1 HTS: modulators of MEK5 binding to wildtype MEKK2, primary screen, biochemical, multiplex bead flow cytometry, Alexa488-MEK5. Mitogen-activated protein kinase kinase kinase 2 (Homo sapiens), Q9Y2U5. Alexa488-MEK5 binding to MEKK2 WT; actives lie on both sides. binding response (% of control), % at 10 µM. 1.1% of 290,000 active. AID 1531, 2009; in the data active = binding response below about 67% or above about 130%
MEKK2 mut-MEK5: MEK5 binding signal on mutant MEKK2 PB1, primary screen, biochemical, multiplex bead flow cytometry, Alexa488-MEK5 | Alexa488-MEK5 binding to MEKK2 mutant | percent response, % at 10 µM | 0.35% of 290,000 active | AID 1530, 2009; in the data active = percent response above about 24%, passing the limit was not always enough
GRK2 aptamer HTS: compounds blocking aptamer binding on GRK2 – biochemical, human GRK2, bead flow cytometry, HTS, primary screen. inhibition of aptamer binding, % at 10 µM. FAM-aptamer displacement from GRK2. 0.59% of 330,000 active;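 active = inhibition of aptamer binding above 40%, roughly 3 SD of noise, on plates passing a quality check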;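 also: median bead fluorescence of bound FAM aptamer so fluorescent compounds give negative values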
GRK2 inh confirm: GRK2 aptamer-displacing inhibitors, retest, confirmation, biochemical, cherry pick 1, bead flow cytometry; shares compounds with GRK2 aptamer HTS; bead-bound GRK2, FAM-aptamer displacement; aptamer displacement, % at 10 µM; 4% of 2,000 active; AID 504451, 2011;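 active = aptamer displacement above 40%, near three times the noise of non-fluorescent compounds, on plates passing quality checks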;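 also: negative values mostly reflect intrinsic compound fluorescence rather than true enhancement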
Aptamer quench SP: counter-screen for GRK2 aptamer inhibitors: fluorescent aptamer quenchers. shares compounds with GRK2 aptamer HTS. Carboxyfluorescein RNA aptamer on beads, flow cytometry quenching; hits give low values. fluorescence response (% of DMSO), % at 10 µM. 2,000 tested, under 10 active. AID 504580;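 active = compounds that quench the bead-bound fluorescent RNA probe, cutting fluorescence to under half of the solvent control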;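 also: counterscreen run without GRK2 so only probe quenching by compound is measured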
GRK2 confirm 2: GRK2 aptamer-displacing inhibitors, hit retest, confirmation, biochemical, cherry pick 2, bead flow cytometry; shares compounds with GRK2 aptamer HTS; bead-bound GRK2, FAM-aptamer displacement; inhibition of aptamer binding, % at 10 µM; 360 tested, under 10 active;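 active = inhibition of aptamer binding above 40%, about triple the noise seen with nonglowing compounds, on plates passing quality control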;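 also: negative values mostly come from compounds that fluoresce themselves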
FAM quench CP2: quenches fluorescent RNA aptamer, GRK2 hit artifact. 360 tested, under 10 active. carboxyfluorescein RNA aptamer beads, flow cytometry quenching; hits give low values. fluorescence response vs DMSO, % at 10 µM. shares compounds with GRK2 aptamer HTS. AID 588494;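 active = response vs DMSO under 50%, meaning signal dropped by over half, treated as fluorescence quencher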;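 also: labelled aptamer on streptavidin beads without GRK2 as a quench counter-screen; 100% = bead fluorescence of DMSO wells and lower means quenching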
* hit, by the source's call; . = not tested or not shown. Only some compounds are listed: those with a hit (about 2.5% of all), similar ones and a draw of the others.

SMILES | MEKK3 PB1 HTS | MEKK2wt PB1 HTS | MEKK2 mut-MEK5 | GRK2 aptamer HTS | GRK2 inh confirm | Aptamer quench SP | others
Cc1ccc(CNC(=O)c2ccc(N3CCc4ccccc43)c([N+](=O)[O-])c2)cc1 | 115 | 109 | -1 | 3 | 0 | 98
CN(CCOc1ccccc1)C(=O)CCc1nc2sc3c(c2c(=O)[nH]1)CCCC3 | 105 | 106 | 8 | 0 | 0 | 97
COc1ccccc1NC(=O)NC1(C(=O)N2CCCCCC2)CCCCC1 | 88 | 104 | 3 | 95* | -3 | 95
Cn1cnc(Sc2ncnc3nc[nH]c23)c1[N+](=O)[O-] | 103 | 100 | 6 | 96* | -1 | 94
O=C(Nc1ccc(Cl)cn1)C1CCN(c2ncnc3c2nc2n3CCCCC2)CC1 | 103 | 99 | -6 | 55* | -4 | 107
Cc1cc(C)c(C(=O)Nc2ccc(S(=O)(=O)Nc3onc(C)c3C)cc2)c(C)c1 | 97 | 99 | 2 | 37 | -5 | 98
COc1ccc(/C=C(\NC(=O)c2ccc(OC)cc2)C(=O)Nc2ccc(C(=O)O)cc2)cc1 | 101 | 98 | -7 | 1 | . | .
CC1CCCN(C(=O)CN(C)S(=O)(=O)c2cccc3nsnc23)C1 (stereo not given) | 102 | 103 | 2 | 0 | . | .
CC1(c2ccc3ccccc3c2)NC(=O)N(CC(=O)N2CCN(c3ccccc3O)CC2)C1=O (stereo not given) | 102 | 103 | 7 | 3 | 4 | 105
CC1CC(=O)Nc2ccccc2N1C(=O)COc1cc(Cl)ccc1Cl (stereo not given) | . | . | . | 3 | . | .
Cc1ccc(C2(c3ccccc3)NC(=O)N(CC(=O)NC3(C#N)CCCC3)C2=O)cc1C (stereo not given) | . | . | . | 0 | . | .
Cc1ccc(-c2cn3nc(-c4ccccc4)c(-c4ccccc4)nc3n2)cc1 | 83 | 69 | -16 | 66* | 3 | 103
CC1(C)Cc2ccccc2-c2nnc(-c3cccnc3)n21 | . | . | . | 100* | . | . | GRK2 confirm 2=-8;FAM quench CP2=97
COc1ccc(-c2c(NC(=O)CC(C)C)n(C)c3ccccc3c2=O)cc1OC | 101 | 101 | 2 | 87* | -5 | 100
Nc1c(C(=O)NCCc2ccccc2)nnn1Cc1ccc(Br)cc1F | 103 | 95 | -12 | 50* | -7 | 103
O=S(=O)(c1ccccc1OC(F)(F)F)N1CCN(c2ccnc3cc(Cl)ccc23)CC1 | 101 | 104 | 0 | 77* | . | . | GRK2 confirm 2=16;FAM quench CP2=101
Cc1ccccc1OC(=O)c1cccc(S(=O)(=O)N2CCN(C)CC2)c1 | . | . | . | 0 | . | .
CCOC(=O)C1C(=O)C=C(c2ccc(C)cc2)CC1c1ccccc1 (stereo not given) | 118 | 105 | 2 | 1 | . | .
O=C(O)c1ccc2c(c1)C(=O)/C(=C/c1ccccc1)C2=O | 92 | 96 | -2 | 16 | . | .
Cc1ccc(NC(=O)c2ccc(-n3cccn3)c([N+](=O)[O-])c2)cc1 | 99 | 96 | -3 | 3 | . | .
O=C(Cn1cc([N+](=O)[O-])cn1)Nc1ccccn1 | 103 | 100 | 3 | 60* | -1 | 96
Cc1ccc(C(CNS(=O)(=O)c2ccccc2)N2CCN(C)CC2)cc1 (stereo not given) | . | . | . | 0 | . | . | GRK2 confirm 2=6;FAM quench CP2=99
O=C(Nc1ccccc1OCc1ccccc1)c1ccccc1Br | 97 | 99 | -2 | 0 | . | .
O=C(NN1CCOCC1)c1cc(-c2ccccc2)nc2ccccc12 | 105 | 104 | 5 | 71* | 1 | 98
COc1ccc(C2C(C(=O)Nc3cc(OC)c(OC)c(OC)c3)c3ccccc3C(=O)N2C)cc1OC (stereo not given) | 90 | 83 | -13 | 0 | . | .
SMILES | MEKK3 PB1 HTS | MEKK2wt PB1 HTS | MEKK2 mut-MEK5 | GRK2 aptamer HTS | GRK2 inh confirm | Aptamer quench SP | others
CSc1nc(N)nc2c1ncn2CC(=O)NCc1ccc2[nH]ccc2c1 | . | . | . | 0 | . | .
CC(=O)NN1CCc2cc3ccc(C)cc3nc21 | 99 | 95 | 0 | 90* | -10 | 96
CC(C)(C)N(Cc1ccccc1)C(=O)COC(=O)C1CCN(c2ccc(C(F)(F)F)cn2)CC1 | . | . | . | 1 | . | .
CC(OC(=O)CCN1C(=O)C2CC=CCC2C1=O)C(=O)Nc1cccc(C#N)c1 (stereo not given) | . | . | . | 4 | . | .
CCc1ccc(N(CC(=O)N2CCCCCC2)S(C)(=O)=O)cc1 | 102 | 103 | 4 | 1 | . | .
COc1ccc(NC(=O)COC(=O)c2cc(=O)c3ccccc3o2)cc1OC | . | . | . | 2 | . | .
CCOc1ccc(NC(=O)CSc2ccc3nnc(-c4cccnc4)n3n2)cc1 | 93 | 95 | 0 | 41* | . | . | GRK2 confirm 2=-1;FAM quench CP2=100
CC(NC(=O)C1CCC(CNS(=O)(=O)c2ccccc2)CC1)c1ccccc1 (stereo not given) | 100 | 101 | 1 | 2 | . | .
O=C(O)c1ccc(Nc2nc3ccccc3nc2NS(=O)(=O)c2cccs2)cc1 | 103 | 101 | -4 | 94* | -7 | 96
CC(=O)c1ccc(NC(=O)c2cccc(N3C(=O)c4ccccc4C3=O)c2)cc1 | 89 | 79 | -16 | 48* | . | . | GRK2 confirm 2=-254;FAM quench CP2=101
COc1ccc(C(=O)NCC(C)(C)SCc2c(C)cc(C)cc2C)cc1 | 88 | 87 | -12 | 50* | -2 | 98
Cc1cc(/C=N/N2CCN(C)CC2)c(C)n1-c1ccccc1F | 107 | 106 | 2 | 50* | 1 | 99
CC1CN(C(=O)c2cccc(COc3ccccc3Cl)c2)CC(C)O1 (stereo not given) | 99 | 103 | 1 | 98* | 1 | 99
Cc1ccc(S(=O)(=O)c2nc(S(=O)(=O)c3ccc(C)cc3)c(N3CCN(CCO)CC3)s2)cc1 | 101 | 103 | 7 | 0 | -3 | 97
CCN(CCCNC(=O)Cn1ncc2c([nH]c3ccc(C)cc32)c1=O)c1cccc(C)c1 | 95 | 93 | -3 | 0 | -6 | 99
Cc1cc(C)cc(OCC(=O)Nc2cnn(CCCC(=O)O)c2)c1 | 88 | 91 | -7 | 0 | . | .
COc1cc(/C=C2\SC(=S)N(NC(C)=O)C2=O)ccc1OC(=O)c1ccco1 | . | . | . | 0 | 2 | 95
COc1cc2c(cc1NC(=O)c1cccc([N+](=O)[O-])c1)oc1ccccc12 | 99 | 96 | 1 | 92* | -23 | 105
C/C(=N/NC(=O)CNC(=O)Cc1ccccc1)c1ccc(Cl)cc1 | 108 | 104 | 2 | 2 | . | .
